“And” between values parts separate entries of the source, which are not always exact repeats. Equal entries are not always repeated. Unmarked numbers belong to inactive results. The source made the active and inactive calls. How the calls were made is not given here.
Experiments:
[1] = test system: Botulinum neurotoxin type F light chain protease (Clostridium botulinum); test: Clostridium botulinum type F light chain protease inhibitors, microsphere substrate cleavage, validation (AID 588459); conditions: multiplex microsphere protease substrate cleavage assay, flow cytometry; at 10 µM; hits give high values
[2] = molecular target: Botulinum neurotoxin type A (Clostridium botulinum) (UniProt P0DPI0); test: BoNT/A light chain protease inhibitors, biochemical, multiplex microsphere flow cytometry, validation set (AID 588460); conditions: at 10 µM, hits give high values
Chain of Botulinum neurotoxin type A (Clostridium botulinum) (P0DPI0 whole entry, looked up): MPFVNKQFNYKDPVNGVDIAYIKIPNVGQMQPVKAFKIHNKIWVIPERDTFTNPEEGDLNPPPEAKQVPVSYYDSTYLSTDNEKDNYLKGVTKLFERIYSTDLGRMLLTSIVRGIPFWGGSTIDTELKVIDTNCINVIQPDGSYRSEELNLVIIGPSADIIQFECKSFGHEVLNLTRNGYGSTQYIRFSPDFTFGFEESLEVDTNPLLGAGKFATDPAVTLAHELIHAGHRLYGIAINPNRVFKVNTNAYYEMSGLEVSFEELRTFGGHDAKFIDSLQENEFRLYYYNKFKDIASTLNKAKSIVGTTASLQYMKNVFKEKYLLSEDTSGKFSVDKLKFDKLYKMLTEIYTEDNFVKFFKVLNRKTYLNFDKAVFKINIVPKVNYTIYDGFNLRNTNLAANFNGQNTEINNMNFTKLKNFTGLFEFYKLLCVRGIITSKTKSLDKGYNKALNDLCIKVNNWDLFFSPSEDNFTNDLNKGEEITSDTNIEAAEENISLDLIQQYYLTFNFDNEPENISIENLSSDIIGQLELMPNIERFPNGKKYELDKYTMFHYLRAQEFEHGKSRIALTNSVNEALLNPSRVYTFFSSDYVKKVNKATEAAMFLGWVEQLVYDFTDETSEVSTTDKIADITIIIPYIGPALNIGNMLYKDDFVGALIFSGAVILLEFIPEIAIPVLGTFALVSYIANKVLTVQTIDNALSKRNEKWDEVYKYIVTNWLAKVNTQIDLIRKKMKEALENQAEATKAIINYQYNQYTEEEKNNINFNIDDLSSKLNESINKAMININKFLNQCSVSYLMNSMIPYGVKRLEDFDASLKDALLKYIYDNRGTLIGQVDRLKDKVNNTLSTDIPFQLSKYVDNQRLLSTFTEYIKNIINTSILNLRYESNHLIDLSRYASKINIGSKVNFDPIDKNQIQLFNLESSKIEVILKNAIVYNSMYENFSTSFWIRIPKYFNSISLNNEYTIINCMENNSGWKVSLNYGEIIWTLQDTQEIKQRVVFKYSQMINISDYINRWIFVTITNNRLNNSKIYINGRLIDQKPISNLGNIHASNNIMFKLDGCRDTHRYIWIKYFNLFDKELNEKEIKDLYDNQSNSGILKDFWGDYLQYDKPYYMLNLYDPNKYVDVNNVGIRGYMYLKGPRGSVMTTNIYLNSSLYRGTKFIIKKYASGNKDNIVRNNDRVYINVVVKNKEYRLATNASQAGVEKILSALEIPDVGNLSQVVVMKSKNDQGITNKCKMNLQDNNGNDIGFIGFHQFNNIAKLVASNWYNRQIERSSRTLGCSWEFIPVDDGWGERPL

[3] = molecular target: Lethal factor (Bacillus anthracis) (UniProt P15917); test: Bacillus anthracis lethal factor inhibition, microsphere flow cytometry protease assay, validation at 10 µM (AID 588461); conditions: multiplex microsphere protease cleavage assay, hits give high values
Chain of Lethal factor (Bacillus anthracis) (P15917 whole entry, looked up): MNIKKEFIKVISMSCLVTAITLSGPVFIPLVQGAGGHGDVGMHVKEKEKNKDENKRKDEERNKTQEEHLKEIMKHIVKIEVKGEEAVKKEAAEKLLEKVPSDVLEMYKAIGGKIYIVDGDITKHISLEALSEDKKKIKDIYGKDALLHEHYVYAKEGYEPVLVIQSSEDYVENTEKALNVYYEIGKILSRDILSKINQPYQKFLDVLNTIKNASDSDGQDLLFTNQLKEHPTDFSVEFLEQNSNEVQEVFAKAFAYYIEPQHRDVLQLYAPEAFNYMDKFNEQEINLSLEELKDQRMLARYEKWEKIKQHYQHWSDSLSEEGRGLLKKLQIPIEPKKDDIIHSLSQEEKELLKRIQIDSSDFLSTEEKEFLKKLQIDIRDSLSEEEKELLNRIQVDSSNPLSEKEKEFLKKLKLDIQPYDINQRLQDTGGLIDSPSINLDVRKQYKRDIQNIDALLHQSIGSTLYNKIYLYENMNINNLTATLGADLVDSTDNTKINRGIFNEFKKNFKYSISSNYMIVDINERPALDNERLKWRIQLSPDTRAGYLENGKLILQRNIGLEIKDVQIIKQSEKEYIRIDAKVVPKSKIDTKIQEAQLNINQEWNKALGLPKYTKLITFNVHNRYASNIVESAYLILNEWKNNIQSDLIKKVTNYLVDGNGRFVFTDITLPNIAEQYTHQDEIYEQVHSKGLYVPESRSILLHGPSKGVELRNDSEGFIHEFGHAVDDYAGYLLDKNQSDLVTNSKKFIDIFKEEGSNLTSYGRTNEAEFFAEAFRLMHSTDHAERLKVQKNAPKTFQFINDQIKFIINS

SMILES	inhibition [1]	inhibition [2]	inhibition [3]
CN1C(=O)C(O)(CC(=O)c2ccccc2O)c2cc(Br)ccc21 (stereo not drawn)	3.2%	-0.1%	-5.4%
COc1ccc(C(=O)Nc2ccccc2C(=O)NCCCn2ccnc2)cc1	-3.6%	-1.8%	-3.7%
COc1cc2c(cc1OC)-c1cc(NC3CCCCCC3)nc(=O)n1CC2	-2.3%	-1.4%	-7.4%
COc1ccc(-c2c3c(=O)n(C)c(=O)n(C)c3cn2C2CCCCC2)cc1	1.1%	-1.9%	-3.1%
COc1ccc2[nH]c3c(c2c1)CCn1c-3nc2ccccc2c1=O	7%	2.2%	4.4%
COC(=O)c1ccc(-c2ncc(-c3cccc4ccccc34)o2)cc1	-1.4%	-1.3%	4.9%
CN(C)C(=O)CCCCCCCCC(=O)N(C)C	-2.7%	-0.9%	-5.5%
COc1ccc(C(=O)NCCC2=CCCCC2)cc1[N+](=O)[O-]	-5.9%	-1.5%	-4.6%
N#C/C(=C/c1ccccc1)C(=O)NCc1ccccc1	5.2%	0.1%	-7.6%
O=C(/C=C/c1ccccc1)/C=C/c1ccccc1	0.8%	0.3%	1.5%
COc1ccc(-c2cc(=O)oc3cc(OC(C)C(=O)O)ccc23)cc1 (stereo not drawn)	0.9%	2%	9.7%
CCc1cc(C(N)=S)ccn1	1.9%	0.9%	-2.7%
O=c1ccn([C@@H]2O[C@H](CO)[C@@H](O)[C@H]2O)c(=O)[nH]1	0.8%	-0.2%	1.9%
CC(C(=O)O)c1ccc(-c2ccccc2)c(F)c1 (stereo not drawn)	5.7%	0.5%	5.7%
CC(=O)OC(CC(=O)O)C[N+](C)(C)C (stereo not drawn)	3.4%	0%	-3.6%
O=C(O)C1Sc2[nH]c(=O)sc2C2c3ccc(O)cc3OC(=O)C12 (stereo not drawn)	-6.1%	-1%	-16.5%
CC(COc1ccccc1)N(CCCl)Cc1ccccc1 (stereo not drawn)	0.1%	-2.7%	-5.9%
COc1ccc(O)c(C(=O)/C=C/c2cc3ccccc3o2)c1	-0.1%	0%	-3.5%
CCCCOc1cc(C(=O)NCCN(CC)CC)c2ccccc2n1	8.5% and -0.1%	1.5% and -0.6%	-1.9% and 2.1%

SMILES	inhibition [1]	inhibition [2]	inhibition [3]
O=C(COc1ccccc1)Nc1ccc2c(c1)C(=O)N(CC1CCCO1)C2=O (stereo not drawn)	-0.5%	-0.9%	4.5%
CC(C)C[C@H](NC(=O)[C@@H]1Cc2ccccc2CN1C(=O)OC(C)(C)C)C(=O)NCC1CCC(C(=O)O)CC1 (stereo partly drawn)	3%	0.3%	-3.6%
Clc1ccc2c(c1)CCc1cccnc1C2=C1CCNCC1	-4.1%	-0.7%	5.5%
O=C(O)C1CSC(c2ccc3c(c2)OCO3)N1 (stereo not drawn)	3.1%	1.1%	-0.7%
O=C(NC1CCCCC1)N1CCc2[nH]c3ccccc3c2C1	36.5% (active)	3.5%	5%
Fc1ccccc1CNCCC(Cc1ccccc1)c1ccc2c(c1)OCO2 (stereo not drawn)	-8.9%	-0.6%	1.9%
COc1cc(CNc2nnnn2C)ccc1OCc1ccc(F)cc1Cl	-4.9%	-0.5%	-1.3%
COc1ccc(-c2noc(-c3ccccc3-c3ccccc3)n2)cc1	-1.9%	-0.7%	-1.9%
CS(=O)c1ccccc1O (stereo not drawn)	1.4%	0%	-9.2%
COc1ccc(CNC(=O)C2CCCN2C)cc1OC (stereo not drawn)	0.4%	-2.5%	6.2%
CC[C@]1(O)C[C@@H]2CN(CCc3c([nH]c4ccccc34)[C@@](C(=O)OC)(c3cc4c(cc3OC)N(C)[C@H]3[C@@](O)(C(=O)OC)[C@H](OC(C)=O)[C@]5(CC)C=CCN6CC[C@]43[C@@H]65)C2)C1	16.1%	3.4%	-0.3%
COc1cc2c(cc1OC)C(c1cc(OC)c(OC)c(OC)c1)NCC2 (stereo not drawn)	2.3%	-0.2%	6.9%
COC(=O)c1[nH]c(=O)c2ccccc2c1O	0.4%	0.2%	-1.7%
COc1ccc2oc(C)c(C(N)=O)c2c1	-1.6%	0.5%	-0.4%
CCn1c2ccccc2c2cc(CC(N)=O)ccc21	-5.5%	-0.6%	-0.1%
CCC(=O)c1ccc(O)cc1	1.2%	-0.4%	-1.2%
COc1cc(CNc2ccc(C)c(C)c2)cc(OC)c1OC	1.8%	0.5%	-8.9%
CC(=O)O[C@H]1CSC[C@H]1NC(=O)c1ccccc1	-2.6%	-1.2%	-4.4%
Cc1ccc(OCCSc2ncccn2)c(C)c1	3.4%	0.6%	1.7%

SMILES	inhibition [1]	inhibition [2]	inhibition [3]
OC(CCN1CCCC1)(c1ccccc1)C1CCCCC1 (stereo not drawn)	-0.8%	-0.7%	-2.2%
CC(=O)OCC(OC(C)=O)C(OC(C)=O)C(OC(C)=O)C(=O)Nc1cccc(C)c1 (stereo not drawn)	3.7%	1.2%	3.1%
COc1ccc(C2C3C(C)=NN=C3CC(C)(O)C2C(C)=O)cc1 (stereo not drawn)	-2%	-0.6%	4%
C=CCOC(=O)C1=C(C)NC(=O)NC1/C=C/c1ccccc1OC (stereo not drawn)	1%	0.4%	-0.8%
COc1ccc2[nH]cc(CCNC(=O)C3CCCNC3=O)c2c1 (stereo not drawn)	-3.2%	-1.5%	-5.3%
Cc1ccc2nc(NC3=NC(CC(=O)O)C(=O)N3)nc(C)c2c1 (stereo not drawn)	-1.7%	-1%	-4.8%
COc1ccccc1C(=O)N=C1NC(=O)CC2C(=O)NCCN12 (stereo not drawn)	-2.8%	-1.5%	-5.2%
O=P(O)(O)CP(=O)(O)O	-9%	-3%	-3.7%
COc1c2ccoc2nc2c(OC)cccc12	-3.7%	0.1%	3%
O=C(Cc1ccccc1[N+](=O)[O-])NCCCN1CCOCC1	-1.6%	-0.1%	6.7%
CC(C)CC(NC(=O)CNC(=O)C1O[C@@H]2OC(C)(C)O[C@@H]2[C@H]2OC(C)(C)O[C@@H]12)C(=O)O (stereo partly drawn)	2.8%	-2%	2.8%
N/C(=N\OC(=O)c1ccc(Br)o1)c1ccccn1	-0.2%	-0.3%	0.7%
NC(=O)[C@@H]1[C@@H]2C(=O)N(c3ccc(F)cc3)C(=O)[C@@H]2[C@H]2C=Cc3ccccc3N21	0.9%	1.5%	-5.6%
Cc1cc(-c2nn(-c3ccccc3F)cc2CN2CCC(O)CC2)c(C)s1	-1.7%	0.2%	-1.4%
COc1ccc2oc(=O)c(C(=O)Nc3ccccc3-c3ccccc3)cc2c1	3.1%	0.3%	-1.6%
CCC1(c2ccccc2)NC(=S)N(c2ccc(C)c(C)c2)N1 (stereo not drawn)	1%	-0.8%	-3%
COc1cc(C(=O)CCN2CCC(c3ccccc3)C2)cc(OC)c1OC (stereo not drawn)	0.2%	1.9%	6.6%
O=C(COc1ccc(F)cc1)OCCN1CCOCC1	1.8%	-1%	-5.2%
